± gives the standard deviation.
Experiments:
[1] = system: MILI (PIWIL2) piRISC loaded with piRNA #1 (26 nt); assay: pre-steady-state target cleavage rate (min^-1); guide: piRNA #1 5'p-UGAGGUAGUAGGUUGUAUAGUAUCCA; higher = faster piRNA-guided slicing of the target; details: auxiliary factor: 500 nM mouse GTSF1
Summary of the method: (§1)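 With or without 500 nM GTSF1 partner protein, 1 nM active affinity-purified piRISC carrying one synthetic guide was mixed with 0.1 nM transcribed, DNA-blocked target RNA library in HEPES–potassium acetate buffer at 33 °C for 0–8 or 0–960 min. Uncleaved targets were sequenced and normalised to depth and to weakly complementary targets, three trials were pooled, and k3 was capped at 0.0001 min^-1. The pre-steady-state cleavage rate came from a burst-and-steady-state fit.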

[2] = system: EfPiwi piRISC loaded with piRNA #1 (26 nt); assay: pre-steady-state target cleavage rate (min^-1); auxiliary factor: 500 nM Ephydatia muelleri Gtsf1; guide: piRNA #1 5'p-UGAGGUAGUAGGUUGUAUAGUAUCCA; MIWI and MILI are mouse PIWI proteins and EfPiwi is from a freshwater sponge; tags in brackets are library labels; higher = faster piRNA-guided slicing of the target
Summary of the method: as §1

| Sequence | pre-steady-state target cleavage rate [1] | pre-steady-state target cleavage rate [2] |
| --- | --- | --- |
| GGAGACGAAACUAUACAACCUAGUACCUCA | 0.0663 ± 0.021 | 0.0035 ± 0.0025 |
| GGAGACCUAACUAUACAACCUACUACCUCA [g2:g21:cont:t1A] | 0.148 ± 0.032 | 0.013 ± 0.0043 |
| GGAGACGAUACUAUACAACCUACAUACCUCA | 0.153 ± 0.016 | 0.00413 ± 0.0021 |
| GGAGUGGAAACUAUACAACCUACUACCUGA | 0.105 ± 0.023 | 0.00283 ± 0.0023 |
| GGAGACGAUACUAUACAACCUACUAGCACA | 0.00848 ± 0.0055 | 0.00326 ± 0.0016 |
| GGAGUAGAUACUAUACAACCUACUACCUCA | 0.186 ± 0.0093 | 0.158 ± 0.057 |
| GGAGACCAUACUAUACAACCUACUGACCUCA | 0.0765 ± 0.017 | 0.0102 ± 0.0061 |
| GGAGAGGAUACUAUACAAACUACUACCUCA | 0.134 ± 0.013 | 0.00673 ± 0.0029 |
| GGAGAGGAUACUAUACAACCUAGUACCUCA | 0.00636 ± 0.0033 | 0.00393 ± 0.0016 |
| GGAGUGGUUACUAUACAACCUACUACCUCA | 0.186 ± 0.0089 | 0.00957 ± 0.004 |
| GGAGACCAUACUAUACUACGUACUACCUCA | 0.0334 ± 0.0056 | 0.00415 ± 0.0028 |
| GGAGAGGAUACGAUACAACCUACUACCUCA | 0.166 ± 0.011 | 0.00899 ± 0.0037 |
| GGAGACCAAACUAUACAAGCUACUACCUCA | 0.179 ± 0.025 | 0.00675 ± 0.0052 |
| GGAGACCUUACCUAUACAACCUACUACCUCA | 0.0629 ± 0.016 | 0.0117 ± 0.0057 |
| GGAGUGGAUACUAUCAACCUACUACCUCA | 0.186 ± 0.0098 | 0.0872 ± 0.035 |
| GGAGACGUUACUAUACAAGCUACUACCUCA | 0.216 ± 0.017 | 0.00435 ± 0.002 |
| GGAGACGAUACUAUUCAUCCUACUACCUCA | 0.264 ± 0.021 | 0.00763 ± 0.0036 |
| GGAGUGGAUACAAUACAACCUACAACCUCA | 0.0772 ± 0.01 | 0.00248 ± 0.0013 |
| GGAGACGAUACUAUACAUCCUACUAGCUCA | 0.173 ± 0.027 | 0.00336 ± 0.0019 |
| GGAGACGAUACUACACAACCUACUACCUCA | 0.203 ± 0.019 | 0.00692 ± 0.0032 |

| Sequence | pre-steady-state target cleavage rate [1] | pre-steady-state target cleavage rate [2] |
| --- | --- | --- |
| GGAGAGGAUACUAUACAACCUACUCACCUCA | 0.138 ± 0.016 | 0.00339 ± 0.0021 |
| GGAGUGGAUACUAUACAAGCUACUAGCUCA | 0.0419 ± 0.0091 | 0.00331 ± 0.0021 |
| GGAGACGAUACUAUACUACCAACUACCUCA | 0.00729 ± 0.0029 | 0.0038 ± 0.0023 |
| GGAGACGAUUCUAUACAACCUACAACCUCA | 0.164 ± 0.013 | 0.00277 ± 0.0012 |
| GGAGUCGAUACUAUACAACCUACUACCUGA | 0.0703 ± 0.011 | 0.00547 ± 0.0021 |
| GGAGACCAUACUUUACAACCUACUUCCUCA | 0.0695 ± 0.018 | 0.00404 ± 0.0039 |
| GGAGUGGAUACUAUACAAUCUACUACCUCA | 0.127 ± 0.009 | 0.105 ± 0.038 |
| GGAGACCUUACUAUACAACCUACUCCCUCA | 0.0992 ± 0.015 | 0.00342 ± 0.0031 |
| GGAGUGGAUACUAUACAACCUACUACCCCA | 0.0956 ± 0.016 | 0.00727 ± 0.0025 |
| GGAGACGUUAGUAUACAACCUACUACCUCA | 0.119 ± 0.013 | 0.00686 ± 0.0036 |
| GGAGACCUAACUAUACAACAUACUACCUCA | 0.0407 ± 0.0099 | 0.00659 ± 0.0046 |
| GGAGAGGAUACUAUUACAACCUACUACCUCA | 0.167 ± 0.012 | 0.0933 ± 0.04 |
| GGAGACCAUUGAAUACAACCUACUACCUCA | 0.0121 ± 0.0038 | 0.00581 ± 0.0033 |
| GGAGAGGAUACUUUACAUCCUACUACCUCA | 0.253 ± 0.016 | 0.00455 ± 0.0027 |
| GGAGAGGAUACUAUACUACCUAGUACCUCA | 0.00407 ± 0.0037 | 0.00301 ± 0.0017 |
| GGAGACCUUACAUACAACCUACUACCUCA | 0.0259 ± 0.0067 | 0.00863 ± 0.0045 |
| GGAGACCUAUGUAUACAACCUACUACCUUA | 0.0696 ± 0.0086 | 0.00547 ± 0.0039 |
| GGAGUGGAUACUAUACCACCUACUACCUCA | 0.188 ± 0.012 | 0.0104 ± 0.004 |
| GGAGACCAUACUAGACAACCUACUACCUCA | 0.151 ± 0.014 | 0.0249 ± 0.01 |
| GGAGUGGUUACUUUACAACCUACUACCUCA | 0.162 ± 0.0089 | 0.00342 ± 0.0031 |

| Sequence | pre-steady-state target cleavage rate [1] | pre-steady-state target cleavage rate [2] |
| --- | --- | --- |
| GGAGUGGAUACUAUACAACCUAGCUACCUCA | 0.0643 ± 0.006 | 0.003 ± 0.0015 |
| GGAGUGGAUACUAUGACAACCUACUACCUCA | 0.188 ± 0.011 | 0.0114 ± 0.0053 |
| GGAGUGCAUACUAUACAAGCUACUACCUCA | 0.213 ± 0.014 | 0.00482 ± 0.002 |
| GGAGACGUUACUAUACAACCUACAACCUCA | 0.114 ± 0.015 | 0.00216 ± 0.0017 |
| GGAGACGUUACUAUACAACCUUCUACCUCA | 0.00861 ± 0.0028 | 0.00871 ± 0.0043 |
| GGAGACCUUACUAUGCAACCUACUACCUCA | 0.158 ± 0.011 | 0.0061 ± 0.0032 |
| GGAGAGGAGUACUAUACAACCUACUACCUCA | 0.0702 ± 0.0063 | 0.00348 ± 0.003 |
| GGAGACCUUACUAUACAAUCUACUACCUCA | 0.127 ± 0.01 | 0.00599 ± 0.0041 |
| GGAGUGGAUACUAUUCAACCUACUACCACA | 0.093 ± 0.0098 | 0.00327 ± 0.0022 |
| GGAGACGAUAGUAUACAACCUACUACCUCA | 0.147 ± 0.011 | 0.00758 ± 0.0036 |
| GGAGUGGAUACUAUACAACCUACAUACCUCA | 0.109 ± 0.011 | 0.00344 ± 0.0016 |
| GGAGUGGAUACGAUACAACCUACUACCUCA | 0.176 ± 0.011 | 0.0121 ± 0.0053 |
| GGAGACGAUACUAUACAACCUCCUACCUCA | 0.041 ± 0.0079 | 0.00579 ± 0.0016 |
| GGAGACGAUACAAUACAACCUACUACCUGA | 0.116 ± 0.015 | 0.0025 ± 0.0015 |
| GGAGAGGAUACUUUACAACCUACUACCUCA | 0.172 ± 0.011 | 0.00667 ± 0.0036 |
| GGAGACCUUAGCUAUACAACCUACUACCUCA | 0.112 ± 0.015 | 0.0684 ± 0.027 |
| GGAGAGGAUACUAUACAACCUACUACUUCA | 0.153 ± 0.015 | 0.121 ± 0.05 |
| GGAGAGGAUACUGAUACAACCUACUACCUCA | 0.17 ± 0.014 | 0.00615 ± 0.0037 |
| GGAGACGAUACUAUACAUCCUACAACCUCA | 0.287 ± 0.022 | 0.00566 ± 0.0028 |
| GGAGACCAUACUAUACAACCUACUCCCUCA | 0.106 ± 0.017 | 0.00669 ± 0.0039 |

From the supplement of paper PMC10338343
